Results as given in PubChem BioAssay (EPA / NIEHS).
The source holds several records for some structures; these can differ, active in one and inactive in another. Calls of active or inactive are those of the source. Rule for the calls: active = hit-call score of the fitted dose curve at least 0.9, where 1 is the maximum; inactive = score below 0.9.

What follows are molecules tested on Tissue plasminogen activator (tPA), PLAT (gene 5327) (assay: BSK_BE3C_tPA: BioMAP Diversity Plus: BE3C Assay for Tissue plasminogen activator (tPA) Biomarker Activity (AID 2283041;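 for outcome: tPA level quantified by ELISA one day after compound addition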)). Details: primary human bronchial epithelial cells; actives raise or lower the signal.
Method: BSK_BE3C is a cell-based, multiplexed-readout assay that uses bronchial epithelial cell, a human lung primary cell, with measurements taken at 24 hours after chemical dosing in a 96-well plate.BSK_BE3C_tPA is an assay component measured in the BSK_BE3C assay. It measures tPA antibody related to regulation of gene expression using ELISA technology.Data from the assay component BSK_BE3C_tPA was analyzed into 1 assay endpoint. This assay endpoint, BSK_BE3C_tPA, was analyzed with bidirectional fitting relative to DMSO as the negative control and baseline of activity. Using a type of binding reporter, gain or loss-of-signal activity can be used to understand changes in the signaling as they relate to the gene PLAT. Furthermore, this assay endpoint can be referred to as a primary readout, because this assay has produced multiple assay endpoints where this one serves a signaling function. To generalize the intended target to other relatable targets, this assay endpoint is annotated to the protease intended target family, where the subfamily is serine protease.
The levels of cell surface (or secreted, indicated by the prefix "s") biomarker endpoints were measured by ELISA. Overt cytotoxicity to cells in confluent adherent cultures (all systems other than the BT system) was assessed by measuring total protein levels using sulforhodamine B (SRB) staining in parallel cultures at the time of biomarker measurements, indicated as SRB endpoints. For proliferation assays for adherent cell types, individual cell types are cultured at sub-confluence and relative cell numbers quantified by SRB staining at time points optimized for each system (48 h: 3C and CASM3C systems; 72 h: BT and HDF3CGF systems; 96 h: SAg system). SRB was performed by staining cells with 0.1% SRB after fixation with 10% TCA and reading wells at 560 nm.Viability and proliferation of PBMC (T cells) was quantified by Alamar Blue reduction for the SAg and BT systems. For PBMC viability (referred to as PBMC Cytotoxicity within the assay endpoint names), cells were plated (75,000/well in a 96-well plate) and then chemical samples added for 1 h before addition of activators, SEB and TSST-1 (20 ng/mL final concentration each). Cells were incubated for 90 h. Then, Alamar Blue (20 uL/well) (Invitrogen, Cat DAL1100) was added for 6 h, and the plates were read with a fluorescence microplate reader at 546/580 nm (excitation/emission). For PBMC proliferation, cells were plated and activated as above but incubated for only 16 h prior to addition of Alamar Blue. Plates were read after 6 h.

SMILES | outcome | AC50
COP(=S)(OC)SCN1C(=O)c2ccccc2C1=O | inactive | 
CCOc1cccc(C2(N3CCN(c4ccccc4)CC3)CCC(C)CC2)c1 (stereo not given) | inactive | 
CNC(=O)Oc1cccc2c1OC(C)(C)C2 | inactive | 
Cn1cc(-c2ccccc2)c(=O)c(-c2cccc(C(F)(F)F)c2)c1 | inactive | 
CS(=O)(=O)NC(=O)c1cc(Oc2ccc(C(F)(F)F)cc2Cl)ccc1[N+](=O)[O-] | inactive | 
CCC(C)c1ccc(O)cc1 (stereo not given) | inactive | 
Oc1ccc2ccc3cccc4ccc1c2c34 |  | 36.1 µM (active)
c1ccc(C2CO2)cc1 (stereo not given) | inactive | 
[O-][Cl+]O | inactive | 
CO[C@@H]1[C@H](OC(=O)NC(=O)CCl)CC[C@]2(CO2)[C@H]1[C@@]1(C)O[C@@H]1CC=C(C)C |  | 7.73 µM (active)
CCNS(=O)(=O)C(F)(F)C(F)(F)C(F)(F)C(F)(F)C(F)(F)C(F)(F)C(F)(F)C(F)(F)F | inactive | 13 µM (active)
[As]#[In] | inactive | 
CCN(CC)CCO | inactive | 
CC(C)COC(=O)c1ccccc1C(=O)OCC(C)C | inactive | 
COC(=O)c1ccccc1N | inactive | 
CC(C)(C)OOC(C)(C)CCC(C)(C)OOC(C)(C)C | inactive | 
c1ccc2c(c1)oc1ccccc12 | inactive | 
CN(C)C(=O)Nc1ccc(Cl)cc1 | inactive | 
OCCCl | inactive | 
CCCCCCCCCCCCCN1CC(C)OC(C)C1 (stereo not given) | inactive | 

SMILES | outcome | AC50
O=C1CCCO1 | inactive | 
C[C@]12C=CC3=C4CCC(=O)C=C4CC[C@H]3[C@@H]1CC[C@@H]2O |  | 3.97 µM (active)
Nc1cc(Cl)cc(C(=O)O)c1Cl | inactive | 
ClC1=C(Cl)[C@]2(Cl)[C@H]3[C@H]([C@@H]4C=C[C@H]3C4)[C@@]1(Cl)C2(Cl)Cl | inactive | 
Cc1cccc(N)c1N | inactive | 
CC(C)(O)c1cnn2c(-c3ccc(F)c(-c4c(F)cccc4C#N)c3)cnc2n1 |  | 25.3 µM (active)
Oc1ccccc1Cl | inactive | 
CN(C)[C@@H]1C(=O)C(C(N)=O)=C(O)[C@@]2(O)C(=O)C3=C(O)c4c(O)cccc4[C@@](C)(O)[C@H]3C[C@@H]12 | inactive | 
O=P(OCCCl)(OCCCl)OCCCl | inactive | 
O=Cc1ccco1 | inactive | 
c1ccc(N=Nc2ccccc2)cc1 | inactive | 
CCCCC(CC)COC(=O)c1ccc(C(=O)OCC(CC)CCCC)c(C(=O)OCC(CC)CCCC)c1 (stereo not given) | inactive | 
COC(=O)Nc1nc2ccccc2[nH]1 | inactive | 
N#CC(Br)(Br)C(N)=O | inactive | 
ClC1=C(Cl)C2(Cl)C3C(Cl)C=CC3C1(Cl)C2(Cl)Cl (stereo not given) |  | 20 µM (active)
COc1cc(C=O)cc2c1[C@H](COC(N)=O)[C@]1(OC(C)=O)ON2C[C@H]2[C@@H]1N2C(C)=O |  | 2.11 µM (active)
C1=Cc2cccc3cccc1c23 | inactive | 
Cc1ccc(N=C=O)cc1N=C=O | inactive | 
CCC12COCN1COC2 | inactive | 
